Experimental data reported in article PMC5540273 (PLoS ONE, 2017).
Where two headings read alike, the source gives them in different places.

How the values were obtained:
FYN = conditions: concentration: 1 μM, replicates: in singlicate; n = 1
GAK = conditions: concentration: 1 μM, replicates: in singlicate; n = 1
GCN2(Kin.Dom.2,S808G) = system: T1, GCN2(Kin.Dom.2,S808G); conditions: concentration: 1 μM, replicates: in singlicate; n = 1
T1 construct: gene EIF2AK4

GRK1 = conditions: concentration: 1 μM, replicates: in singlicate; n = 1
GRK2 = system: T2, GRK2; conditions: concentration: 1 μM, replicates: in singlicate; n = 1
T2 construct: gene ADRBK1

GRK3 = system: T3, GRK3; conditions: concentration: 1 μM, replicates: in singlicate; n = 1
T3 construct: gene ADRBK2

GRK4 = conditions: concentration: 1 μM, replicates: in singlicate; n = 1
GRK7 = conditions: concentration: 1 μM, replicates: in singlicate; n = 1
GSK3A = conditions: concentration: 1 μM, replicates: in singlicate; n = 1
GSK3B = conditions: n = 1
[1] = concentration: 1 μM, replicates: in singlicate
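Further: KINOMEscan kinase panel screen.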

SMILES | %Inh (FYN) [%] | %Inh (GAK) [%] | %Inh (GCN2(Kin.Dom.2,S808G)) [%] | %Inh (GRK1) [%] | %Inh (GRK2) [%] | %Inh (GRK3) [%] | %Inh (GRK4) [%] | %Inh (GRK7) [%] | %Inh (GSK3A) [%] | %Inh (GSK3B; [1]) [%] | %Inh (GSK3B; 1 µM) [%]
Cc1cccc(Nc2nc(N[C@H]3CCCC[C@H]3N)ncc2C(N)=O)c1.Cl [GSK986310] | 52 | 55 | 72 | 0 | 0 | 17 | 6 | 1 | 24 | 19 | 
Cc1ccc(C)c(NC(=O)Nc2ccc(C)c(-c3ccc(C(=O)Nc4ccncc4)cc3)c2)c1 [GSK1398473] | 25 | 0 | 0 | 0 | 0 | 9 | 0 | 0 | 0 | 12 | 
CN(c1ccc(F)c(NC(=O)c2cccc(OC(C)(C)C#N)c2Cl)c1)c1ccc2nc(NC(=O)C3CC3)sc2n1 | 79 | 0 | 0 | 0 | 0 | 6 | 4 | 21 | 4 | 0 | 
COc1cc(Nc2nccc(N3CCC(NC(=O)Nc4ccc5c(c4)OCO5)C3)n2)cc(OC)c1OC (stereo not drawn) [GSK1379766] | 36 | 21 | 0 | 0 | 0 | 8 | 0 | 0 | 0 | 2 | 
CCNC(=O)/C=C/c1n[nH]c2cc(Sc3ccccc3C(=O)NC)ccc12 | 0 | 13 | 6 | 14 | 25 | 20 | 0 | 0 | 18 | 29 | 
CCOc1nccc(-c2c(-c3ccc(F)cc3)ncn2C2CCNCC2)n1 [SB-249175] | 6 | 8 | 40 | 11 | 3 | 0 | 15 | 14 | 0 | 49 | 
Nc1cccc(-c2ccc3c(N)n[nH]c3c2)c1 [GSK2193613] | 13 | 44 | 0 | 0 | 0 | 55 | 9 | 0 | 0 | 96.2 | 
COc1ccc(NC(=O)c2ccoc2)cc1-c1ccc(C(=O)NCC2CC2)cc1 [GW810437] | 0 | 0 | 0 | 24 | 0 | 0 | 0 | 0 | 0 | 26 | 
O=C(Nc1n[nH]c2nc(-c3ccccc3)ccc12)C1CC1 [SB-708999] | 0 | 17 | 0 | 10 | 0 | 28 | 9 | 0 | 77 |  | 12
